The supplement of paper PMC10849652
Of roughly 7,900 targets only a part is listed; those with a hit were picked by preference. About 0.6% of all pairs of compound and target were hits.

Legend:
Assay in all cases: log2 fold change, soluble protein after heating vs DMSO (PISA); higher = thermal stabilisation; K562 cells, 10 uM, 30 min; active = over 0.2 and 3.5 SD of the protein, either way, in both replicates (recomputed)
[1] = compound: CC1=C(C=C(C=C1)NC(=O)C2=CC(=CC=C2)C(C)(C)C#N)NC3=CC4=C(C=C3)N=CN(C4=O)C
Outline: (§1)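 K562 cells at 2×10^6 cells/mL were treated for 30 min with 10 μM compound, and aliquots were heated for 3 min over 48°C-58°C before pooling. Extraction used PBS with 0.5% NP-40 at 4°C, and soluble protein was the supernatant after 21,000xg for 90 min, measured by TMTpro 16plex LC-MS/MS with channel sums equalised. Thermal stability values, relative to control samples and from duplicates, are log2 fold changes.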

[2] = compound: CC1=C(C=C(C=C1)NC(=O)C2=CC(=CC=C2)N(C)C)NC(=O)C3=CC=C(C=C3)O
Outline: as §1

[3] = compound: CC1=CC=C(C=C1)SC2=C3C=C(SC3=CN=C2)C(=O)N
Outline: as §1

[4] = compound: CC1=NC(=CC=C1)C2=C(N=C(N2)C(C)(C)C)C3=CC4=NC=CN=C4C=C3
Outline: as §1

Nexturastat A = compound: CCCCN(Cc1ccc(C(=O)NO)cc1)C(=O)Nc1ccccc1 [Nexturastat A]
Outline: as §1

vemurafenib = compound: CCCS(=O)(=O)Nc1ccc(F)c(C(=O)c2c[nH]c3ncc(-c4ccc(Cl)cc4)cc23)c1F [vemurafenib]
Outline: as §1

[5] = compound: CCCS(=O)(=O)Nc1ccc(F)c(C(=O)c2c[nH]c3ncc(Cl)cc23)c1F
Outline: as §1

[6] = compound: CCCc1cc(C)[nH]c(=O)c1CNC(=O)c1cc(-c2ccnc(N3CCN(C)CC3)c2)cc2c1cnn2C(C)C
Outline: as §1

givinostat = compound: CCN(CC)Cc1ccc2cc(COC(=O)Nc3ccc(C(=O)NO)cc3)ccc2c1 [givinostat]
Outline: as §1

barasertib = compound: CCN(CCCOc1ccc2c(Nc3cc(CC(=O)Nc4cccc(F)c4)[nH]n3)ncnc2c1)CCOP(=O)(O)O [barasertib]
Outline: as §1

Measured: log2 fold change

RAP1GDS1 isoform 5 (UniProt P52306)
Sequence of UniProt P52306 (P52306 whole entry, looked up): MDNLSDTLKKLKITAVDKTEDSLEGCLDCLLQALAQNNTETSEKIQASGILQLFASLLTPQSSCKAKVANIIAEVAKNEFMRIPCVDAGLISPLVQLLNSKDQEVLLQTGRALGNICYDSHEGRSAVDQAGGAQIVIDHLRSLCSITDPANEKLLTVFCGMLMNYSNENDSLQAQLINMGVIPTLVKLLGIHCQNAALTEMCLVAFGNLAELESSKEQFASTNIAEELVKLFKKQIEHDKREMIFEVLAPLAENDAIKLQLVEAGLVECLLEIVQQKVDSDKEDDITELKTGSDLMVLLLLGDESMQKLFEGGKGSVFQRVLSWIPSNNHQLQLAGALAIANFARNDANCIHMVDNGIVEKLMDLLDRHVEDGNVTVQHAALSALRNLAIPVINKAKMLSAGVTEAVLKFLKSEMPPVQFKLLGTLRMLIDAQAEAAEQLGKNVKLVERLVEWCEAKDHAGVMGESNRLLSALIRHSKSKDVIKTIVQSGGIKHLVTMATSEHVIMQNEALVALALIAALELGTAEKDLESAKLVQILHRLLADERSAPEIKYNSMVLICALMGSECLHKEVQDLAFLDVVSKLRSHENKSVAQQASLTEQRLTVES
inactive: [1] -0.04 | [2] -0.035 | [3] 0.073 | [4] 0.042 | Nexturastat A -0.023 | vemurafenib -0.014 | [5] 0.174 | [6] 0.016 | givinostat 0.047 | barasertib 0.019

SCG3 (UniProt Q8WXD2)
Sequence of UniProt Q8WXD2 (Q8WXD2 whole entry, looked up): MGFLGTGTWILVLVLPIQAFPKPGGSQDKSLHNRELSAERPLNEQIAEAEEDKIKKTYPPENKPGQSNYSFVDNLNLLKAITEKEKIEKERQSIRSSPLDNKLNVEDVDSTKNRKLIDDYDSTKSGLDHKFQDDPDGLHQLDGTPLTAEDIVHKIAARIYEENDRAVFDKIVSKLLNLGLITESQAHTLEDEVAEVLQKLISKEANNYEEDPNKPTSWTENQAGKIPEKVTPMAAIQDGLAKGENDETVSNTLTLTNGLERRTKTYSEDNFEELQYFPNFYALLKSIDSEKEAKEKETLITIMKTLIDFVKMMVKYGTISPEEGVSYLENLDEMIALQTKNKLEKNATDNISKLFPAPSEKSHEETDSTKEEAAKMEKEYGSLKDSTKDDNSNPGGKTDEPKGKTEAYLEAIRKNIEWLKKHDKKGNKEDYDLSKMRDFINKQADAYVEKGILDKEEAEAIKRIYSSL
inactive: [1] 0.134 | [2] -0.105 | [3] -0.011 | [4] -0.05 | Nexturastat A -0.071 | vemurafenib 0.027 | [5] -0.041 | [6] 0.11 | givinostat -0.043 | barasertib 0.013

RIOK2 (UniProt Q9BVS4)
inactive: [1] 0.035 | [2] 0.006 | [3] -0.046 | [4] -0.021 | Nexturastat A 0.178 | vemurafenib -0.001 | [5] -0.007 | [6] 0.056 | givinostat 0.035 | barasertib 0

RCOR1 (UniProt Q9UKL0)
inactive: [1] -0.061 | [2] -0.089 | [3] 0.037 | [4] 0.021 | Nexturastat A 0.054 | vemurafenib 0.016 | [5] 0.029 | [6] -0.032 | givinostat 0.114 | barasertib 0.01

SDCBP (UniProt O00560)
inactive: [1] 0.007 | [2] 0.021 | [3] 0.009 | [4] 0.025 | Nexturastat A 0.001 | vemurafenib 0.051 | [5] 0.041 | [6] -0.176 | givinostat -0.027 | barasertib -0.039

RAD50 isoform 2 (UniProt Q92878)
inactive: [1] 0 | [2] -0.024 | [3] 0.004 | [4] 0.009 | Nexturastat A -0.005 | vemurafenib 0.027 | [5] 0.038 | [6] 0.014 | givinostat 0.026 | barasertib 0.033

RAB8B (UniProt Q92930)
inactive: [1] 0.055 | [2] 0.013 | [3] 0.073 | [4] 0.081 | Nexturastat A -0.082 | vemurafenib 0.192 | [5] 0.018 | [6] 0.109 | givinostat -0.014 | barasertib -0.016

RSF1 (UniProt Q96T23)
inactive: [1] 0.111 | [2] -0.112 | [3] -0.015 | [4] 0.217 | Nexturastat A -0.091 | vemurafenib 0.119 | [5] 0.052 | [6] 0.029 | givinostat 0.084 | barasertib 0.095

RNPEP (UniProt Q9H4A4)
inactive: [1] 0.032 | [2] -0.024 | [3] 0.002 | [4] 0.023 | Nexturastat A -0.023 | vemurafenib 0.058 | [5] 0.052 | [6] -0.013 | givinostat -0.112 | barasertib 0.036

SEC23IP (UniProt Q9Y6Y8)
inactive: [1] 0.016 | [2] 0.041 | [3] 0.041 | [4] 0.012 | Nexturastat A 0.022 | vemurafenib 0.051 | [5] 0.056 | [6] 0.024 | givinostat 0.047 | barasertib 0.016

RSRC2 (UniProt Q7L4I2)
Sequence of UniProt Q7L4I2 (Q7L4I2 whole entry, looked up): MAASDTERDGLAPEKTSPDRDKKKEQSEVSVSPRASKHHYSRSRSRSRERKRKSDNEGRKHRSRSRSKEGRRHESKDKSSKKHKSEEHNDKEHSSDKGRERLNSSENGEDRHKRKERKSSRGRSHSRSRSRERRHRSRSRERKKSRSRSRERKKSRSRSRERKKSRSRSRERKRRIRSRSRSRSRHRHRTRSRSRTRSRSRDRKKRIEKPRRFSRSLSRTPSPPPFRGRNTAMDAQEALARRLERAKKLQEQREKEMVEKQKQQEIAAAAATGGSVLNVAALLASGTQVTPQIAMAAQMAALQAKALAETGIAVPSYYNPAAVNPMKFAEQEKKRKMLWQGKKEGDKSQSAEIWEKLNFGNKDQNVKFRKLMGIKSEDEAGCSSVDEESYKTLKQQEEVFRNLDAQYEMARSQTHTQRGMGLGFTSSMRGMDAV
inactive: [1] -0.048 | [2] 0.04 | [3] -0.058 | [4] 0 | Nexturastat A 0.015 | vemurafenib 0.007 | [5] 0.003 | [6] -0.063 | givinostat -0.013 | barasertib 0.01

RAD51 (UniProt Q06609)
inactive: [1] -0.012 | [2] -0.017 | [3] -0.042 | [4] -0.052 | Nexturastat A 0.001 | vemurafenib 0.02 | [5] -0.048 | [6] 0.032 | givinostat 0.179 | barasertib 0.016

RPS14 (UniProt P62263)
inactive: [1] 0.03 | [2] 0 | [3] -0.041 | [4] -0.004 | Nexturastat A 0.102 | vemurafenib -0.066 | [5] -0.038 | [6] 0.046 | givinostat 0.023 | barasertib -0.04

SLC19A1 (UniProt P41440)
inactive: [1] 0.112 | [2] -0.054 | [3] -0.019 | [4] -0.023 | Nexturastat A -0.107 | vemurafenib 0.002 | [5] -0.031 | [6] -0.018 | givinostat 0.007 | barasertib -0.011

RRAGC (UniProt Q9HB90)
inactive: [1] 0.005 | [2] 0.003 | [3] 0.017 | [4] 0.008 | Nexturastat A -0.07 | vemurafenib -0.027 | [5] 0.047 | [6] -0.048 | givinostat 0.052 | barasertib -0.011

SDHAF2 (UniProt Q9NX18)
Sequence of UniProt Q9NX18 (Q9NX18 whole entry, looked up): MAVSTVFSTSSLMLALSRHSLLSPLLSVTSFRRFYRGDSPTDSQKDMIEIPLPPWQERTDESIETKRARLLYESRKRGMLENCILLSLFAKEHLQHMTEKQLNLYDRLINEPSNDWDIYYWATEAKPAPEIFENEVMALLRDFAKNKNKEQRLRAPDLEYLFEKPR
inactive: [1] -0.047 | [2] 0.026 | [3] 0.079 | [4] 0.019 | Nexturastat A 0.076 | vemurafenib 0.028 | [5] -0.024 | [6] -0.06 | givinostat 0.036 | barasertib 0.005

RAB5IF isoform 5 (UniProt Q9BUV8)
inactive: [1] 0.044 | [2] 0.01 | [3] -0.042 | [4] 0.247 | Nexturastat A -0.143 | vemurafenib 0.047 | [5] 0.012 | [6] 0.244 | givinostat -0.007 | barasertib -0.003

RBM12 (UniProt Q9NTZ6)
inactive: [1] 0.016 | [2] -0.101 | [3] 0.057 | [4] 0.116 | Nexturastat A -0.085 | vemurafenib 0.058 | [5] 0.136 | [6] 0.008 | givinostat 0.062 | barasertib 0.122

REEP4 (UniProt Q9H6H4)
inactive: [1] 0.08 | [2] 0.001 | [3] 0.047 | [4] -0.043 | Nexturastat A 0.107 | vemurafenib 0.008 | [5] 0.126 | [6] 0.019 | givinostat 0.011 | barasertib 0.002

RPS6KA1 isoform 2 (UniProt Q15418)
inactive: [1] -0.016 | [2] -0.187 | [3] 0.033 | [4] 0.078 | Nexturastat A 0.004 | vemurafenib 0.016 | [5] 0.046 | [6] 0.071 | givinostat -0.141 | barasertib 0.029

RBIS (UniProt Q8N0T1)
inactive: [1] -0.099 | [2] -0.011 | [3] -0.055 | [4] 0.023 | Nexturastat A -0.012 | vemurafenib -0.002 | [5] -0.063 | [6] -0.074 | givinostat -0.02 | barasertib -0.009

RPS6KA3 (UniProt P51812)
Sequence of UniProt P51812 (P51812 whole entry, looked up): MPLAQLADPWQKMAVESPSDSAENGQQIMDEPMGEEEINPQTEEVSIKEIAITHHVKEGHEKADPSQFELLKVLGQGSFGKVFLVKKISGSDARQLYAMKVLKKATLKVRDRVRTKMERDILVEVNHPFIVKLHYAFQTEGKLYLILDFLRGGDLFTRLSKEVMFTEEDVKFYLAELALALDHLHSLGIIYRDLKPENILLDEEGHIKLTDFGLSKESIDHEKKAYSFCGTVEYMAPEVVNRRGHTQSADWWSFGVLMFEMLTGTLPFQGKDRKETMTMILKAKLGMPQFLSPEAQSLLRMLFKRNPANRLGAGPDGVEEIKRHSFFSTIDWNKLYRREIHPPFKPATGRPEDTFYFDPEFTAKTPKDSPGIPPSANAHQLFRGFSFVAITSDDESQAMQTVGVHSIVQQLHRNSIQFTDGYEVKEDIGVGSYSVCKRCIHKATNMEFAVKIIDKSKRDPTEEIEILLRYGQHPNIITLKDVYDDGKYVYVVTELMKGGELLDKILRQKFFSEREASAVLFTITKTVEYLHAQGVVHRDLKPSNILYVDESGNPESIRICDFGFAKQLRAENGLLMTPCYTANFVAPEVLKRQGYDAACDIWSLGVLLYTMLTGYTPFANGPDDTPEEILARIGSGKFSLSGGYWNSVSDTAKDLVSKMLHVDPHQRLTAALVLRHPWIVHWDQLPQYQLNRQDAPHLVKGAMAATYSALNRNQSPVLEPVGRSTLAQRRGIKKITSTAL
inactive: [1] -0.072 | [2] -0.157 | [3] 0.021 | [4] 0.01 | Nexturastat A 0.015 | vemurafenib 0.001 | [5] 0.016 | [6] 0.042 | givinostat -0.227 | barasertib 0.06

RBM17 (UniProt Q96I25)
inactive: [1] -0.004 | [2] -0.036 | [3] 0.057 | [4] 0.012 | Nexturastat A 0.007 | vemurafenib 0.068 | [5] 0.118 | [6] 0.013 | givinostat 0.028 | barasertib 0.043

RNF220 (UniProt Q5VTB9)
Sequence of UniProt Q5VTB9 (Q5VTB9 whole entry, looked up): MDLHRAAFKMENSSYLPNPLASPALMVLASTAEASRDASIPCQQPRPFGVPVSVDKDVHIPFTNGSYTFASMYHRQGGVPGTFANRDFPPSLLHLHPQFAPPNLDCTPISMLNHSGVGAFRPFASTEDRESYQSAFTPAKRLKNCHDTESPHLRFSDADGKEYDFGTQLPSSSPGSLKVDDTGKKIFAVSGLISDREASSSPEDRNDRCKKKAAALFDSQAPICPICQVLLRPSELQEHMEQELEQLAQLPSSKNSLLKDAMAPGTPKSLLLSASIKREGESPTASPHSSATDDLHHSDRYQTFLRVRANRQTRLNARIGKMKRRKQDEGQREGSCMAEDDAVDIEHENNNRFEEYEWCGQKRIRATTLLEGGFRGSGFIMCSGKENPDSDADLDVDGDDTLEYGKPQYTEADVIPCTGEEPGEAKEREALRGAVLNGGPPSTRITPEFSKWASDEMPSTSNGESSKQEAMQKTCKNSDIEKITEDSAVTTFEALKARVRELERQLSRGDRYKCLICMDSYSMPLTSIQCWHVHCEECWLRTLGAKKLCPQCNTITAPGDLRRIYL
inactive: [1] -0.01 | [2] -0.086 | [3] 0.008 | [4] 0.047 | Nexturastat A 0.008 | vemurafenib -0.001 | [5] -0.001 | [6] -0.023 | givinostat 0.038 | barasertib 0.016

SCAF8 isoform 2 (UniProt Q9UPN6)
Sequence of UniProt Q9UPN6 (Q9UPN6 whole entry, looked up): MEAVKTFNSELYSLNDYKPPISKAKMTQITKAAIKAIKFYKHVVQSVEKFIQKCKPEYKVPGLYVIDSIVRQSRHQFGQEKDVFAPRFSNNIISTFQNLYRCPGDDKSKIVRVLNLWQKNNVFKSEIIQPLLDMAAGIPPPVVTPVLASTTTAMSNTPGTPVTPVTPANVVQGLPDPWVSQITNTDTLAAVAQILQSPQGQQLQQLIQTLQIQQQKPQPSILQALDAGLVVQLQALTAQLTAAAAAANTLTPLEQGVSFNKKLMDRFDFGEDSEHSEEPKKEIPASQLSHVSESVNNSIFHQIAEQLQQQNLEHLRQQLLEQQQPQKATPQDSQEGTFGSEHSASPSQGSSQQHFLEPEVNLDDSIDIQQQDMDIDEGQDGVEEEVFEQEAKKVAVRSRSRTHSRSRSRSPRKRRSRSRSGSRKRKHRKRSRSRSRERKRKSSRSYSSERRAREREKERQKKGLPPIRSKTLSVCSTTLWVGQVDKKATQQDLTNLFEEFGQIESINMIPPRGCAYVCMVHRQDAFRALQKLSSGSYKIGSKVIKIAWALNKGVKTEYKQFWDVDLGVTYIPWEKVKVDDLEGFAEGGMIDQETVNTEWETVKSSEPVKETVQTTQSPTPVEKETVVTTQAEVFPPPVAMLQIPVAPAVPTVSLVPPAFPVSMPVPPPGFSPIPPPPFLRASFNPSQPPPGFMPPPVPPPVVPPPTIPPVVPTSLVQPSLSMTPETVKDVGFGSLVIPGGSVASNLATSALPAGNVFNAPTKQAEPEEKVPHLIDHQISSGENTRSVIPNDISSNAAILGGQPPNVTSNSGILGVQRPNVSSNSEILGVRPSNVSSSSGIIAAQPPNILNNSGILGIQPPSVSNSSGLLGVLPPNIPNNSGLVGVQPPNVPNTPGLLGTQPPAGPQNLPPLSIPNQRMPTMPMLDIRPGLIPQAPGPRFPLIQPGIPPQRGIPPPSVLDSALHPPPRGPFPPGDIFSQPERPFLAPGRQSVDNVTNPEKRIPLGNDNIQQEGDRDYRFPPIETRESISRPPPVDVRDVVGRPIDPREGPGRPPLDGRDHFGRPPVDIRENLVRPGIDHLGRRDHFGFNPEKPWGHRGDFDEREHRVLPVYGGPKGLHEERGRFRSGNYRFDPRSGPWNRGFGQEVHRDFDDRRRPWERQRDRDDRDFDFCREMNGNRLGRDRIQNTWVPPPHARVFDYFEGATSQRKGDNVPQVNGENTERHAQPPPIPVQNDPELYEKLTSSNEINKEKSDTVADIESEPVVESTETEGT
inactive: [1] 0.048 | [2] 0.002 | [3] -0.03 | [4] 0.076 | Nexturastat A 0 | vemurafenib -0.001 | [5] 0.004 | [6] -0.013 | givinostat 0.038 | barasertib 0.067

SACM1L (UniProt Q9NTJ5)
inactive: [1] 0.08 | [2] -0.024 | [3] -0.004 | [4] 0.031 | Nexturastat A -0.03 | vemurafenib 0.052 | [5] 0.069 | [6] 0.043 | givinostat 0.028 | barasertib 0.049

RDH11 (UniProt Q8TC12)
Sequence of UniProt Q8TC12 (Q8TC12 whole entry, looked up): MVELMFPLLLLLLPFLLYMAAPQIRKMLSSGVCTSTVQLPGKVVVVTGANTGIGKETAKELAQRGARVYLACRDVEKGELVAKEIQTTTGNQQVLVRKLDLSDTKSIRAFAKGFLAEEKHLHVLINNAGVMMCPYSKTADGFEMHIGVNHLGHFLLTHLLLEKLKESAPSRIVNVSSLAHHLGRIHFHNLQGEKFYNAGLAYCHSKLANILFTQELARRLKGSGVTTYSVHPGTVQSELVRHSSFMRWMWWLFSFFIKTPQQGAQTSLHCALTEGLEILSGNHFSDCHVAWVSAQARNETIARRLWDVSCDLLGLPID
inactive: [1] 0.068 | [2] -0.054 | [3] 0.019 | [4] -0.016 | Nexturastat A 0.011 | vemurafenib 0.042 | [5] 0.035 | [6] 0.007 | givinostat 0.066 | barasertib 0.057

RRP9 (UniProt O43818)
inactive: [1] -0.03 | [2] 0.057 | [3] -0.046 | [4] -0.081 | Nexturastat A 0.095 | vemurafenib -0.026 | [5] -0.074 | [6] 0.009 | givinostat 0.047 | barasertib -0.084

SERPINA7 (UniProt P05543)
Sequence of UniProt P05543 (P05543 whole entry, looked up): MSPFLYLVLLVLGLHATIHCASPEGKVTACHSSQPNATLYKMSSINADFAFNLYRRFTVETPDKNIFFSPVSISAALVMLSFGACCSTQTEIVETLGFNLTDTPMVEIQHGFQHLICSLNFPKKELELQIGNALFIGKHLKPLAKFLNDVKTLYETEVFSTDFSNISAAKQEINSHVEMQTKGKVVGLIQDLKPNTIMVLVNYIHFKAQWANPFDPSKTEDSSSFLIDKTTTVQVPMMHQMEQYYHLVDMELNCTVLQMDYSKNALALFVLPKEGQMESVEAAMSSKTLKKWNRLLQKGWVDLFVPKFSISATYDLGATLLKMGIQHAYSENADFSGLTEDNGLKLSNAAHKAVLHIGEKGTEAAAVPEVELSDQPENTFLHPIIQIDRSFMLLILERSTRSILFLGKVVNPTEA
inactive: [1] -0.121 | [2] 0.496 | [3] 0.067 | [4] -0.021 | Nexturastat A 0.086 | vemurafenib -0.06 | [5] -0.271 | [6] -0.349 | givinostat -0.043 | barasertib -0.127
